Data reported in PubChem BioAssay (NCATS).
Results filed as inconclusive are left out. Values without a mark were called inactive. Calls of active or inactive are those of the source. Calls follow the shape of the dose curve; as a rule, active = well fitted inhibition curve with a large enough effect; inconclusive = small, poorly fitted or top-dose-only effect; inactive = flat fitted curve, though single readings scatter.

tested on: DIV30; test: qHTS profiling for inhibitors of Plasmodium falciparum proliferation (AID 504749); also: nearly all actives have a fitted effect of over 60% in size;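 as to activity, negative = inhibition: 0% = DMSO vehicle and full inhibition = artemisinin control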; conditions: P. falciparum in erythrocytes, SYBR Green DNA, 72 h; series mostly up to 28.7 µM; activity, negative = inhibition: at the top concentration
How it was run: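 In a 72 h erythrocytic culture (37 C, humidified, 5% CO2) at 2.5% hematocrit and 0.3% starting parasitemia, compounds were tested; SYBR Green I in detergent lysis buffer stained parasite DNA overnight.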
Potency is read from the fitted curve at half-maximal effect.

Row | Structure (SMILES) | activity, negative = inhibition | Potency
1 | CC(C)C(=O)Nc1ccc([N+](=O)[O-])c(C(F)(F)F)c1 | -6.04% | 
2 | NC(=O)NO | -1.17% | 
3 | CCOC(=O)C(C)(C)Oc1ccc(Cl)cc1 | -18.2% | 
4 | CC(CCc1ccc(O)cc1)NCCc1ccc(O)c(O)c1 (stereo not drawn) | 5.79% | 
5 | Cc1cn([C@H]2C[C@H](N=[N+]=[N-])[C@@H](CO)O2)c(=O)[nH]c1=O | -10.7% | 
6 | Cc1cc(C(C)(C)C)c(O)c(C)c1CC1=NCCN1 | -3.22% | 
7 | NS(=O)(=O)c1cc2c(cc1Cl)NCNS2(=O)=O | 3.75% | 
8 | CCOC(=O)c1ncn2c1CN(C)C(=O)c1cc(F)ccc1-2 | -0.308% | 
9 | COC(=O)Nc1nc2ccc(C(=O)c3cccs3)cc2[nH]1 | -5.15% | 
10 | Clc1ccc2nsnc2c1NC1=NCCN1 | 2.87% | 
11 | Cn1c(=O)c2c(ncn2C)n(C)c1=O | -14% | 
12 | CC(C)Cc1ccc(C(C)C(=O)O)cc1 (stereo not drawn) | 5.84% | 
13 | Cn1cnc2c1c(=O)[nH]c(=O)n2C | -2.4% | 
14 | Cn1c(=O)c2[nH]cnc2n(C)c1=O | -4.16% | 
15 | NCCCCCC(=O)O | -1.37% [at 12.8 µM] | 
16 | CC(C)(Oc1ccc(C2CC2(Cl)Cl)cc1)C(=O)O (stereo not drawn) | -1.92% | 
17 | CN1C(C(=O)Nc2ccccn2)=C(O)c2ccccc2S1(=O)=O | -3.09% [at 12.8 µM] | 
18 | N[C@@H](Cc1c[nH]c2ccc(O)cc12)C(=O)O | 8.16% | 
19 | COc1cc2c(c(OC)c1OC)-c1ccc(OC)c(=O)cc1[C@@H](NC(C)=O)CC2 | -3.32% | 

Row | Structure (SMILES) | activity, negative = inhibition | Potency
20 | Cc1cc(C(C)(C)C)cc(C)c1CC1=NCCN1 | -19.8% [at 12.8 µM] | 
21 | Cc1cnc(C(=O)NCCc2ccc(S(=O)(=O)NC(=O)NC3CCCCC3)cc2)cn1 | -11% | 
22 | CN1CCN2c3ccccc3Cc3ccccc3C2C1 (stereo not drawn) | 2.32% | 
23 | CC[N+](CC)(CC)CCOc1cccc(OCC[N+](CC)(CC)CC)c1OCC[N+](CC)(CC)CC | -6.01% | 
24 | Cc1ccc(C(=O)Nc2ccc(S(=O)(=O)O)c3cc(S(=O)(=O)O)cc(S(=O)(=O)O)c23)cc1NC(=O)c1cccc(NC(=O)Nc2cccc(C(=O)Nc3cc(C(=O)Nc4ccc(S(=O)(=O)O)c5cc(S(=O)(=O)O)cc(S(=O)(=O)O)c45)ccc3C)c2)c1 | -2.63% | 
25 | CS(=O)(=O)Nc1ccc([N+](=O)[O-])cc1Oc1ccccc1 | -1.63% [at 12.8 µM] | 
26 | CC(=O)OCC(CCn1cnc2cnc(N)nc21)COC(C)=O | 5.64% | 
27 | C[C@](N)(Cc1ccc(O)c(O)c1)C(=O)O | -6.63% | 
28 | COc1ccccc1OCC(O)CN1CCN(CC(=O)Nc2c(C)cccc2C)CC1 (stereo not drawn) | -3.37% | 
29 | Cc1cn([C@H]2C=C[C@@H](CO)O2)c(=O)[nH]c1=O | 1.48% | 
30 | Clc1ccccc1C(c1ccccc1)(c1ccccc1)n1ccnc1 |  | 228 nM (active)
31 | CC(C)(C)C(=O)Oc1ccc(S(=O)(=O)Nc2ccccc2C(=O)NCC(=O)O)cc1 | 7.8% | 
32 | NC(=O)OCC(COC(N)=O)c1ccccc1 | 2.04% | 
33 | COc1ccccc1N1CCN(CC(O)COc2cccc3ccccc23)CC1 (stereo not drawn) | -15.9% | 
34 | O=c1c(-c2ccc(O)cc2)coc2cc(O)cc(O)c12 | -10.2% | 
35 | CCCNCC(O)COc1ccccc1C(=O)CCc1ccccc1 (stereo not drawn) |  | 1690 nM (active)
36 | NCCc1cnc[nH]1 | -4.38% | 
37 | CN(C)c1nc(N(C)C)nc(N(C)C)n1 | -1.09% [at 12.8 µM] | 
38 | CC(C)NCC(O)c1ccc(O)c(O)c1 (stereo not drawn) | -3.68% | 
